# Data: PubChem BioAssay AID1851 (National Center for Advancing Translational Sciences (NCATS), 2009)
# Screen size: about 16,000 compounds; about 5,100 (32%) were called active. Inconclusive results (about 25%) are left out. This is one part of the list. Values without a mark were called inactive. The call rests on the fitted dose curve; in most records, active means well fitted curve in the direction sought with a large enough effect; inconclusive means small, poorly fitted or top-dose-only effect, or effect the other way; inactive means no such curve, though single readings can be large or run the other way.
# Target: Cytochrome P450 3A4 (Homo sapiens) (UniProt P08684)
# Sequence (P08684 whole entry, looked up): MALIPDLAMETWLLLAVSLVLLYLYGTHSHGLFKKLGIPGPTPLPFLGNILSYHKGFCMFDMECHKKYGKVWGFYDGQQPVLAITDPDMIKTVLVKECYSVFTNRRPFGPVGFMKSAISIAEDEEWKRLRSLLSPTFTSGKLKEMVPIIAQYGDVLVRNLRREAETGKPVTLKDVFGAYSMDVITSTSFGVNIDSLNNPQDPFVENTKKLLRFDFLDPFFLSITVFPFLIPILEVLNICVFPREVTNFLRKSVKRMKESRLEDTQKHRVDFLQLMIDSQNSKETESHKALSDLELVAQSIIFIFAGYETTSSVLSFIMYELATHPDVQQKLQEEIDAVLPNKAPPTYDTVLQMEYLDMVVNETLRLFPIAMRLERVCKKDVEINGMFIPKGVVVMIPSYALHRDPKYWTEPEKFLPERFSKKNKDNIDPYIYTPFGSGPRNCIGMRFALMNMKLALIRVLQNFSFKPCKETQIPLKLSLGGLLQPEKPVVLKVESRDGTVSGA
# Experiment: Cytochrome panel assay with activity outcomes
# Conditions: recombinant CYP, pro-luciferin dealkylation, luminescence, p450-cyp3a4; series mostly up to 57.1 µM; activity, negative = inhibition: at the top concentration
# On the % scale 0 is the no-effect control and ±100 the full control effect.
SMILES,"activity, negative = inhibition",AC50
CCOC(=O)c1sc2nc3c(cc2c1N)COC(C(C)C)C3 (stereo unspecified),10.5%,
COc1ccc(C(=O)N2CCC3(CCN(C)CC3)CC2)cc1,-26%,
CCc1ccc(OCC(=O)NC(=S)Nc2ccc(F)cc2)c(Br)c1,-0.136% [at 2.29 µM],
O=C(O)Cc1cc(I)c(Oc2ccc(O)c(I)c2)c(I)c1,-23.6% [at 25.6 µM],
CN(Cc1cc2ccccc2[nH]c1=O)S(C)(=O)=O,5.8% [at 11.4 µM],
CN(C)C(=O)c1ccc(-c2nc(NCc3ccccc3)c3ccccc3n2)cc1,,15.8 µM (active)
CN(Cc1cccc2ccccc12)Cc1cccc2ccccc12,-53.9% [at 11.4 µM],
C[C@H](NC(=O)c1ccc(Cl)c(Cl)c1)c1ccc(-c2ccccc2)cc1,-6.52% [at 11.4 µM],
O=C(/C=C\c1ccc2c(c1)OCO2)c1ccc(F)cc1,,3.16 µM (active)
CCCCn1c(SCC(=O)Nc2nccs2)nc2ccccc2c1=O,,3.16 µM (active)
Cc1nc2cnc(N3CCNCC3)nc2n(Cc2cccs2)c1=O,,3.16 µM (active)
Cc1ccc(C(CC(N)=O)c2ccco2)cc1 (stereo unspecified),,inactive
CC1CCC(=NNC(=O)Cc2ccccc2)CC1 (stereo unspecified),-1.06% [at 2.29 µM],
COc1cccc(NC(=S)NNC(=O)C(C)n2nc(C)c([N+](=O)[O-])c2C)c1 (stereo unspecified),-29.4% [at 2.29 µM],
Cc1[nH]c2ccccc2c1/C=C(\C#N)C(=O)NC(C)c1ccccc1 (stereo unspecified),,7.08 µM (active)
C[C@@]1(CCOCc2ccccc2)NC(=O)NC1=O,-5.69% [at 11.4 µM],
O=S(=O)(O)c1cc(O)c2c(O)c(N=Nc3cccc4ccccc34)c(S(=O)(=O)O)cc2c1,-11.8% [at 11.4 µM],
Cn1c(-c2ccc3c(c2)OCO3)cnc1NCc1ccccc1,,7.94 µM (active)
N=C(N)SCc1cccc(-c2nc3ccccc3c(=O)o2)c1,-20.1% [at 11.4 µM],
CC(C)(C)C(=O)[C@H]([C@@H](c1ccccc1)N1CCOCC1)N1CCOCC1,,2.51 µM (active)
Cc1cnc(CNc2ncnc3ccc(-c4ccccc4CN(C)C)cc23)cn1,-33.4%,
Oc1ccc(C2Nc3cccc4cccc(c34)N2)c(O)c1,,15.8 µM (active)
O=C(CSc1nccn1-c1ccccc1)c1ccc(Cl)cc1,,10 µM (active)
Cc1ccc(-c2nn(-c3ccccc3)cc2/C=N/NS(=O)(=O)c2ccccc2)cc1,-20.9% [at 2.29 µM],
O=C(NCCc1ccc(Cl)cc1)c1ncn[nH]1,-0.238% [at 2.29 µM],
COc1ccc(CC(NC(C)=O)C(=O)NC2CCN(C(=O)Nc3ccc(Cl)cc3)CC2)cc1OC (stereo unspecified),-6.41% [at 2.29 µM],
